Source: PubChem BioAssay
BAZ2B block: qHTS Assay for Inhibitors of BAZ2B | 360,000 compounds, 4.4% hits | AID 504333, 2011 | Potency, µM (doses to about 114 µM), hits mostly inhibitors | AlphaScreen BAZ2B-H3K14Ac peptide displacement | Bromodomain adjacent to zinc finger domain protein 2B (Homo sapiens), Q9UIF8; further: nearly all actives have a fitted effect of over 60% in size
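AlphaScreen displacement of biotin-H3(5-23)K14Ac peptide (50 nM final) from BAZ2B (50 nM final) in PBS pH 7.4, 0.01% Tween-20; complex preformed 30 min RT, then compounds (top 110 uM) 30 min RT, beads 20 min dark.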
12-LOX inh: Primary qHTS assay for inhibitors of human arachidonate 12S-lipoxygenase (ALOX12): Round 2; Polyunsaturated fatty acid lipoxygenase ALOX12 (Homo sapiens), P18054; 580,000 compounds, 1.1% hits; Potency, µM (titrated, usually from 108 µM), usual class: inhibitors; purified 12hLO, xylenol orange hydroperoxide absorbance
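Purified human 12hLO (150 nM final) in 25 mM Hepes, 0.01% Triton X-100, pH 7.0 was preincubated 15 min at room temperature with compound. Then 40 uM arachidonic acid was added, 30 min. Hydroperoxide was read by Fe-XO absorbance ratio 573/405 nm.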
HP1b binding inh: HTS for Inhibitors of HP1-beta Chromodomain Interactions with Methylated Histone Tails; Chromobox protein homolog 1 (Homo sapiens), P83916; AlphaScreen HP1-beta / biotin-H3K9me3 peptide binding; Potency, µM (top dose mostly 114 µM), actives largely listed as inhibitors; 390,000 compounds, 0.56% hits; AID 540317, 2011; further: nearly all actives have a fitted effect of over 70% in size
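HP1-beta protein (50 nM final) preincubated 30 min at room temperature with biotinylated H3(1-18)K9me3 peptide (50 nM) in PBS pH 7.4, 0.01% Tween-20, then compound added for 30 min. AlphaScreen streptavidin donor/nickel chelate acceptor beads (10 ug/mL final), 30 min dark, luminescence read.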
JMJD2A Tudor: qHTS Assay for Inhibitors of JMJD2A-Tudor Domain; AID 504339, 2011; AlphaScreen JMJD2A-Tudor / H3K4me3 peptide binding; Lysine-specific demethylase 4A (Homo sapiens), O75164; Potency, µM (highest dose often 114 µM), most hits filed as inhibitors; 390,000 compounds, 4.4% hits; further: nearly all actives have a fitted effect of over 50% in size
G9a block: qHTS Assay for Inhibitors of Histone Lysine Methyltransferase G9a. Histone-lysine N-methyltransferase EHMT2 (Homo sapiens), Q96KQ7. G9a H3K9 monomethylation, AlphaScreen, 2 h. Potency, µM (highest dose often 102 µM), actives largely listed as inhibitors. 350,000 compounds, 8.8% hits. AID 504332, 2011; further: nearly all actives have a fitted effect of over 75% in size
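AlphaScreen read-out: biotin-H3K9 peptide (500 nM) methylation by 20 nM enzyme with 20 uM SAM, 2 h at room temperature after 15 min compound preincubation; anti-monomethyl H3K9 antibody plus donor/acceptor beads, 10 min dark.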
PLK1 PBD inh: qHTS for Inhibitors of PLK1-PDB (polo-like kinase 1 - polo-box domain): Primary Screen. Serine/threonine-protein kinase PLK1 (Homo sapiens), P53350. Plk1 PBD binding of FITC phosphopeptide, fluorescence polarization. Potency, µM, hits mostly inhibitors. 360,000 compounds, 2.8% hits. AID 720504, 2013; further: series mostly up to about 57 µM; nearly all actives have a fitted effect of over 65% in size
Target sequence (P53350 whole entry, looked up, the tested form may be a part): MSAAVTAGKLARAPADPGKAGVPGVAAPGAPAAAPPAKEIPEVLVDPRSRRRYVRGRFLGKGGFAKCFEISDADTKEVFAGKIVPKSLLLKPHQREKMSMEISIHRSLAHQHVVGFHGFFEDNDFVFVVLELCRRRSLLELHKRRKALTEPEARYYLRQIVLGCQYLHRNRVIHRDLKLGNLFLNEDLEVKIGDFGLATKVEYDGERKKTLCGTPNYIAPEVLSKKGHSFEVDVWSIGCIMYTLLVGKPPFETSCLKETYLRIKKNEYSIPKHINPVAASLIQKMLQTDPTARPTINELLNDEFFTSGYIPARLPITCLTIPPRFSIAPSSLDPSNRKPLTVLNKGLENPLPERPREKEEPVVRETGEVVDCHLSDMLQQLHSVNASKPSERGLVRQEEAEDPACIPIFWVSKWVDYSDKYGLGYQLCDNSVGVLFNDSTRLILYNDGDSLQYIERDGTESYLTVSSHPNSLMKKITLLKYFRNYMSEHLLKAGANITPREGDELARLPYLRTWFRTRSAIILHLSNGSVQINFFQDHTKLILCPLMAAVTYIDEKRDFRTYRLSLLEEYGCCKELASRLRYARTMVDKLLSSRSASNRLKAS
Hits are given with their value; n = inactive; u = inconclusive; x = not tested or not shown; [ ] = remark or other dose. In the library only some 9% were active in any assay of this set; here they are far more common. The call rests on the fitted dose curve; in most records, active means well fitted curve in the direction sought with a large enough effect; inconclusive means small, poorly fitted or top-dose-only effect, or another doubt; inactive means no such curve, though single readings can be large; an effect the other way counts as inactive or inconclusive.

SMILES | BAZ2B block | 12-LOX inh | HP1b binding inh | JMJD2A Tudor | G9a block | PLK1 PBD inh
O=C(COC(=O)Cc1ccccc1[N+](=O)[O-])Nc1nnc(-c2ccccc2)o1 | n | n | n | n | n | n
CSc1cccc(NC(=O)Cn2ncn3c(cc4ccccc43)c2=O)c1 | n | n | n | n | n | x
NC(=O)c1ccc(NC(=O)COC(=O)CCC(=O)c2ccc(Cl)cc2)cc1 | n | n | n | u | n | 24µM
COC(=O)C(Cc1c[nH]c2ccccc12)NC(=O)C(=O)c1c[nH]c2ccccc12 (stereo not drawn) | u | n | n | u | 31.6µM | n
O=C(Nc1ccc(Cl)cc1)C1CCCC1 | n | n | n | n | n | n
S=c1oc(-c2ccncc2)nn1CCc1ccncc1 | 56µM | n | n | n | n[12.7 µM] | n
COC(c1ccccc1)c1nnc(CCC(=O)N2CCCCCCC2)o1 (stereo not drawn) | n | n | n | n | n | n
N#C/C(=C/C1=C(N2CCOCC2)C(=C/c2ccccc2)/CC1)C(=O)Nc1ccccc1F | x | n | 5.01µM | 10µM | x | n
Cc1ccc(OCC(=O)N2CCC(N3CC(C)CC(C)C3)CC2)cc1 (stereo not drawn) | n | n | u | 1.6µM | 25µM | n
CSc1cccc(NC(=S)N2CCC(N(C)C3CCCCC3C)CC2)c1 (stereo not drawn) | u | n | n | n | 50.1µM | n
CCN(CC)CCCNC(=O)c1sc2nc3n(c(=O)c2c1C)CCCCC3 | n | n | n | n | u | x
CN(C)C(=O)[C@@H]1C[C@H]1[C@@H](NC(=O)OCc1ccccc1)c1ccccc1 | n | n | n | n | n | n
O=S(=O)(Nc1ccc(N=Nc2ccccc2)cc1)c1ccccc1 | 35µM | n | 45µM | 35µM | 32µM | n
COc1ccc(N2CCN(C(=O)c3cc4c(-c5cccc(OC)c5)nn(C)c4s3)CC2)cc1 | 25µM | n | u | 40µM | u | 27µM
COc1ccc(NC(=O)CCCn2c(=O)[nH]c3ccccc3c2=O)cc1 | n | n | n | n | n | n
CCOc1ccccc1N1C(=O)c2ccc(C(=O)Nc3cccnc3)cc2C1=O | n | n | n | n | n | n
CCN(CC)S(=O)(=O)c1cccc(-c2n[nH]c(=S)n2C)c1 | n | n | u | 18µM | u | n
CC(=O)c1ccc(N2Cc3ccccc3/C2=N\C(=O)Nc2ccccc2)cc1 | n | n | n | n | n | n
Cc1cnc(C(=O)Oc2ccc(-c3ccccc3)cc2)cn1 | n | n | n | u | n | n
CC(c1ccccc1F)n1cc(C(=O)NCCCn2ccnc2)nn1 (stereo not drawn) | n | n | n | n | n | n
Cn1c(SCC(=O)N2c3ccccc3Sc3ccccc32)nc2ccccc21 | n | n | n | u | n | n
COCC(C)NC(C(=O)Nc1cccc(C(C)=O)c1)c1ccccc1 (stereo not drawn) | n | n | n | n | n | n
CC1CN(C2CCN(S(=O)(=O)c3ccc(F)cc3)CC2)CC(C)O1 (stereo not drawn) | 32µM | n | u | 2.8µM | 10µM | n
O=C(CSC1=NS(=O)(=O)c2cc(Cl)ccc2N1)Nc1ccccc1C(F)(F)F | n | n | n | n | u | n
CC(C)OC(=O)c1c(N)sc2c1CCCC2 | x | u | n | u | x | 24µM
SMILES | BAZ2B block | 12-LOX inh | HP1b binding inh | JMJD2A Tudor | G9a block | PLK1 PBD inh
COc1ccccc1-c1nc(SCC(=O)Nc2ccccc2F)n[nH]1 | n | n | n | n | n | n
Cc1cccc(OCC(=O)NC2(C#N)CCCCC2)c1C | x | n | x | x | x | x
CCN(CC)CCN1C(=O)C(=O)/C(=C(/O)c2c(C)[nH]c(C(=O)OC)c2C)C1c1ccc(C)o1 (stereo not drawn) | u | n | n | n | 35µM | n
CCC(NC(=O)c1cc(COc2cncc(Cl)c2)on1)c1ccncc1 (stereo not drawn) | n | n | n | n | n | n
COc1ccc(N(C)C(=O)c2cn(C3CCCCC3)c(=O)c3c2c2ccccc2n3C)cc1 | n | n | n | u | n | x
CCn1c(CNS(=O)(=O)c2ccc(Br)cc2)n[nH]c1=S | n | n | n | 22µM | 35µM | n
Cc1cc(NC(=O)CSc2nnc(-c3ccco3)n2C)no1 | n | n | n | n | n[12.7 µM] | n
CCOC(=O)c1cnn2c(N)c(C#N)cnc12 | u | n | n | u | 45µM | n
CN(C)c1ccc(C(C(=O)NCc2ccccc2)N(Cc2ccco2)C(=O)c2snc(C(N)=O)c2N)cc1 (stereo not drawn) | u | n | n | u | 35µM | n
CN(Cc1ccccc1OCC(=O)O)CC1CCN(C)C1(C)C (stereo not drawn) | x | n | x | x | x | x
O=C(Nc1ccccc1)Nc1ccc(F)c([N+](=O)[O-])c1 | n | u | n | n | n | n
CSc1nc(-c2ccco2)nn1C(=O)c1ccccc1 | u | n | n | n | u | 10.6µM
Cc1cc(C)cc(N2C(=O)C3NN=C(C(=O)OCc4ccccc4)C3C2=O)c1 (stereo not drawn) | n | n | n | n | n | n
Cc1n[nH]c(=O)n(N=Cc2cccs2)c1=O | x | n | x | x | x | n
Nc1c(C(=O)NCc2ccco2)sc2nc3c(cc12)C(=O)CCC3 | u | n | n | 56µM | u | u
CCOc1ccc(Br)cc1S(=O)(=O)N1CCCN(C)CC1 | n | n | n | n | 50.1µM | n
OC(CN1CCNCC1)Cn1c2ccccc2c2ccccc21 (stereo not drawn) | n | u | n | n | 50.1µM | n
CCOC(=O)c1c(NC(=O)CSc2nc3ccc(C)cc3[nH]2)sc2c1CC(C)(C)NC2(C)C | n | u | n | u | 45µM | n
CC(C)(C)NCC(O)COc1cccc2c1CCC(=O)N2 (stereo not drawn) | n | n | n | n | n[12.7 µM] | n
COc1ccc2occ(C(=O)c3coc4ccc(O)c(CN(C)C)c34)c2c1 | n | u | n | u | n | n
Cc1[nH]n(-c2ccc([N+](=O)[O-])cc2)c(=O)c1C=NCC1CCCO1 (stereo not drawn) | n | n | n | n | n | n
O=C(COC(=O)/C=C/c1ccco1)Nc1ncc(C(F)(F)F)cc1Cl | 45µM | u | 50µM | 35µM | 22µM | n
Cc1nnc(SCC(=O)N(CC(C)C)c2c(N)n(Cc3ccccc3)c(=O)[nH]c2=O)n1N | n | u | n | n | 10µM | n
CSc1nc(-c2ccccc2)nn1C(=O)c1ccc(C)cc1 | n | n | n | n | n | n
COC(=O)/C(=N/Nc1ccccc1)N1CCCc2ccccc21 | n | u | n | u | 45µM | n
CC(=O)c1cc2c(cc1NC(=O)CN1CCCCCCC1)OCO2 | 50µM | u | u | u | 10µM | n
